The source of these data is PubChem BioAssay AID624256 (NMMLSC, 2012).

The whole screen tested about 360,000 compounds, of which about 3,700 (1%) were called active. Another 2% or so got no clear call; they are omitted.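 The calls were made as follows: active = normalized GFP-positive differentiation at or above the plate's own cutoff, the solvent-only control mean plus 3 SD; inconclusive = no clear call, values can overlap the other calls; inactive = the rest.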 This excerpt belongs to a sample that is enriched for actives.

A short description of this test: induction of myeloid progenitor differentiation, primary screen, cell-based, flow cytometry, MLPCN library (AID 624256).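 As to GFP+ MAC1+ double positive: cells exposed to compound for four days before flow analysis.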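 As to normalized GFP-positive differentiation: cells exposed to compound for four days before flow analysis; 0% = DMSO wells and 100% = fulvestrant positive control at 5 µM.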 The conditions noted are these: ER-HoxA9 myeloid progenitors, lysozyme-GFP differentiation, at 10 µM; GFP+ MAC1+ double positive: measured here: differentiation confirmed by MAC1 staining, stronger effect = higher value; normalized GFP-positive differentiation: stronger effect = higher value. On the technique in general: In flow cytometry, cells or beads pass a laser one at a time.
For the compound `CN1OC[C@@H]2CN(S(=O)(=O)c3cccc4ccccc34)[C@H](c3ccc(N4CCCCC4)cc3)C[C@@H]21`, the GFP+ MAC1+ double positive worked out at 0.8% and the outcome was inactive.

For `CCC(C(=O)Nc1c(C)cccc1C)n1c(-c2cc(C)cs2)nc2ccccc21` (stereo not given), the GFP+ MAC1+ double positive is 3.7% and the outcome was inactive.

Consider `O=C(Nc1ccc(F)cc1)Nc1nnc([C@H]2C[C@H](O)[C@@H](CO)O2)s1`, for which the GFP+ MAC1+ double positive stood at 0.6% and the compound was classed as inactive.

Take `COc1ccc(C(C(=O)NCc2ccccc2)n2c(=O)c(-c3ccccc3)nc3ccccc32)cc1` (stereo not given): the GFP+ MAC1+ double positive was 5.2% and the compound was called inactive.

For `Cc1ccc(-c2ccnc3[nH]n(-c4ccccc4)c(=O)c23)cc1`, the GFP+ MAC1+ double positive was found to be 0.4% and the normalized GFP-positive differentiation was 17.5% (active).

For the compound `CC(=O)N1CCN(Cc2cc(=O)oc3cc(C)ccc23)CC1`, the GFP+ MAC1+ double positive is 1.6% and the call was inactive.

`O=C(N/N=C/c1ccccc1O)/C(=C/c1ccccc1)CCO`: the GFP+ MAC1+ double positive came to 4.1% and the normalized GFP-positive differentiation was 31.5% (active).

Regarding `COc1ccc(CNC(=O)[C@H](Cc2c[nH]c3ccccc23)NC(C)=O)cc1OC`, the GFP+ MAC1+ double positive turned out to be 0.3% and the result was inactive.

Consider `Cc1cc(=O)oc2c1c(C)nn2-c1ccc(Cl)cc1`, for which the GFP+ MAC1+ double positive amounted to 0.3% and the compound was called inactive.

As to `Oc1ccccc1C1=NN(c2ccccc2)C(c2ccccc2)C1` (stereo not given), the GFP+ MAC1+ double positive worked out at 0.2% and the call was inactive.

Regarding `COc1cccc(-c2nc3n(n2)C(c2ccccc2Cl)C(C(N)=O)=C(C)N3)c1` (stereo not given), the GFP+ MAC1+ double positive was 1.5% and the call was inactive.

Consider `CS(=O)(=O)c1ccc2c(c1)SC1=NC(=O)/C(=C/c3ccco3)C(=N)N12`, for which the GFP+ MAC1+ double positive turned out to be 6.9% and the compound was called inactive.

Regarding `CNC(=S)NNC(=O)c1oc2nc(-c3ccccc3)cc(-c3ccco3)c2c1N`, the GFP+ MAC1+ double positive was 2.3% and the call was inactive.

On to `CCCCC(=O)Nc1nc(C)c(-c2csc(Nc3ccc(Cl)cc3)n2)s1`, for which the GFP+ MAC1+ double positive was 0.8% and the outcome was inactive.

For `CCN1CC(CN(C)Cc2nc(-c3ccc(Cl)cc3)no2)CC1=O` (stereo not given), the GFP+ MAC1+ double positive was 0.3% and the result was inactive.

As for `CN1CCN(CCC(=O)N/N=C/C=C2\N(C)c3ccccc3C2(C)C)CC1`, the GFP+ MAC1+ double positive turned out to be 2.2% and the normalized GFP-positive differentiation was 224% (active).

`CC(C)(C)NC(=O)C(CCc1ccccc1)n1c(=O)c(-c2ccccc2)nc2ccccc21` (stereo not given): the GFP+ MAC1+ double positive turned out to be 3.2% and the call was inactive.

For `CC1CCN(C(=O)c2ccc(S(=O)(=O)Cc3cc(F)ccc3F)c([N+](=O)[O-])c2)CC1`, the GFP+ MAC1+ double positive worked out at 1% and the normalized GFP-positive differentiation was 43.9% (active).

For `Cc1ccc2[nH]c(=O)c(-c3nc4c(C)cccn4c3NCc3ccco3)cc2c1`, the GFP+ MAC1+ double positive was determined as 0.8% and the call was inactive.

For `COc1ccccc1N(CC(=O)Nc1ccccc1C(=O)N1CCCC1)S(C)(=O)=O`, the GFP+ MAC1+ double positive worked out at 0.3% and the compound was called inactive.

In the case of `CCOC(=O)[C@]12CCCC=C1N(CCC1=CCCCC1)C(=O)[C@H](CC(=O)N1CCCCC1)C2`, the GFP+ MAC1+ double positive came to 3% and the result was inactive.

Regarding `COc1ccc(CN2CCC(C)(Oc3cccc(F)c3)C2)c2ccccc12` (stereo not given), the GFP+ MAC1+ double positive came out at 0.4% and the compound was classed as inactive.

Turning to `C=CCOc1ccc(/C=C/C(=O)OCC(=O)NC(C)c2ccc(F)cc2)cc1` (stereo not given), the GFP+ MAC1+ double positive was found to be 0.7% and the call was inactive.

Consider `COC(=O)[C@@]12C[C@@H](CC(=O)N3CCCCC3)C(=O)N(Cc3ccc4c(c3)OCO4)C1=CCC(C)(C)C2`, for which the GFP+ MAC1+ double positive was found to be 1.1% and the result was inactive.

On to `Cc1cccc(OCC(=O)Nc2ccccc2F)c1`, for which the GFP+ MAC1+ double positive amounted to 0.3% and the outcome was inactive.

Regarding `COc1ccc(/C=C(\C#N)C(=O)NCCCn2ccnc2)cc1`, the GFP+ MAC1+ double positive amounted to 0.1% and the outcome was inactive.

As to `O=C(N[C@@H](Cc1ccccc1)C(=O)OCc1ccccc1)c1nc[nH]c1C(=O)N[C@@H](Cc1ccccc1)C(=O)OCc1ccccc1`, the GFP+ MAC1+ double positive came to 0.2% and the call was inactive.

Consider `CS(=O)(=O)N1CCN(c2ccc(C(=O)NC3C4CC5CC(C4)CC3C5)cc2[N+](=O)[O-])CC1` (stereo not given), for which the GFP+ MAC1+ double positive amounted to 1% and the compound was called inactive.

Turning to `CCC(C(=O)NCc1ccccc1)n1c(Cc2cc(F)cc(F)c2)nc2ccccc21` (stereo not given), the GFP+ MAC1+ double positive was found to be 2% and the compound was called inactive.

`O=C(NC1CCCCC1)n1c(=O)oc2cc(S(=O)(=O)N3CCCCC3)ccc21`: the GFP+ MAC1+ double positive stood at 8.3% and the compound was called inactive.

As for `OC(c1ccccc1)(c1ccccc1)C1CCN(CCCOc2ccccc2)CC1`, the GFP+ MAC1+ double positive stood at 0.9% and the compound was classed as inactive.

For `Cc1noc(C)c1COC(=O)c1cc2ccccc2cc1O`, the GFP+ MAC1+ double positive came to 1.2% and the outcome was inactive.

As to `COc1cccc(NC(=S)C(C#N)=C2N(C)c3ccccc3N2C)c1`, the GFP+ MAC1+ double positive is 0.3% and the call was inactive.

In the case of `O=C1Nc2ccc(Br)cc2/C1=N/N=C/C1=C(N2CCOCC2)C(=C\c2ccccc2)/CC1`, the GFP+ MAC1+ double positive was found to be 0.4% and the outcome was inactive.

For the compound `O=S(=O)(Nc1cc(Cl)ccc1N1CCOCC1)c1ccccc1Cl`, the GFP+ MAC1+ double positive came out at 0.3% and the compound was called inactive.

For `COc1ccc(S(=O)(=O)N2CCOCC2)cc1C(=O)Nc1nc2ccccc2s1`, the GFP+ MAC1+ double positive was found to be 27.7% and the normalized GFP-positive differentiation was 33.1% (active).

Turning to `Cc1cc(=O)oc(C)c1C(=O)Nc1cnc2ccccc2c1`, the GFP+ MAC1+ double positive was 1% and the normalized GFP-positive differentiation is 6.77% (active).

Take `Cc1ccc(NS(=O)(=O)c2cc3c(cc2Br)NC(=O)CO3)cc1C`: the GFP+ MAC1+ double positive came to 2.1% and the compound was called inactive.

For the compound `Cn1cc(C2OC(=O)c3ccccc32)c2ccccc21` (stereo not given), the GFP+ MAC1+ double positive worked out at 1.6% and the call was inactive.

Take `CCN1C(=O)[C@@H]2[C@@H]3CN(S(=O)(=O)c4ccccc4C)[C@@H](c4ccc(Cl)cc4)[C@@H]3C(=O)C[C@@H]2C1=O`: the GFP+ MAC1+ double positive turned out to be 0.5% and the compound was classed as inactive.

On to `CN(C)c1ccc(C=C2C(=O)OC3(CCCC3)OC2=O)cc1`, for which the GFP+ MAC1+ double positive turned out to be 0.1% and the compound was called inactive.

In the case of `CN(C(=O)c1cccc([N+](=O)[O-])c1)c1ccccc1C(=O)NCc1ccccc1`, the GFP+ MAC1+ double positive was 2.5% and the normalized GFP-positive differentiation was 45.3% (active).

Turning to `Cc1ccc2cccc([N+](=O)[O-])c2n1`, the GFP+ MAC1+ double positive was 0.8% and the call was inactive.

For the compound `CC1CCCC(NC(=O)c2cc(S(=O)(=O)N3CCCCC3)ccc2Cl)C1C` (stereo not given), the GFP+ MAC1+ double positive amounted to 1.2% and the call was inactive.

As to `CCOC(=O)[C@]12CCCC=C1N(Cc1ccc(Cl)cc1Cl)C(=O)[C@H](CC(=O)N1CCCCC1)C2`, the GFP+ MAC1+ double positive came out at 0.5% and the compound was called inactive.

For `COc1ccc(CNC(=O)c2nnn(CC(=O)Nc3cc(C)cc(C)c3)c2N)cc1`, the GFP+ MAC1+ double positive came out at 0.5% and the compound was classed as inactive.

With `Cc1cccn2c(=O)c(/C=C3\SC(=S)N(CC(C)C)C3=O)c(NCCCOC(C)C)nc12`, the GFP+ MAC1+ double positive was 6% and the normalized GFP-positive differentiation was 235% (active).

Turning to `O=c1c(F)cn(C2CCCO2)c(=O)n1Cc1ccccc1Cl` (stereo not given), the GFP+ MAC1+ double positive worked out at 11.2% and the outcome was inactive.

`CCOC(=O)C1=CC[C@@H](c2ccccc2)N(S(=O)(=O)c2ccc(C)cc2)[C@H]1c1ccc(CC)cc1`: the GFP+ MAC1+ double positive was 0.9% and the result was inactive.

`Cc1ccc(C(NC(=O)C2CCN(CCOc3ccc(Cl)cc3Cl)CC2)c2ccccn2)cc1` (stereo not given): the GFP+ MAC1+ double positive is 1.4% and the compound was classed as inactive.

As to `COCCNc1ncnc2c1ncn2[C@H]1CN(CCN2CCOCC2)C[C@@H](CO)O1`, the GFP+ MAC1+ double positive was determined as 1.1% and the outcome was inactive.

Take `CCN(C(=O)COC(=O)c1ccccc1O)c1cccc2ccccc12`: the GFP+ MAC1+ double positive was determined as 0.7% and the normalized GFP-positive differentiation was 11.2% (active).

For `CC1(C(=O)NS(=O)(=O)c2ccccc2)CCN1C(=O)c1ccccc1` (stereo not given), the GFP+ MAC1+ double positive is 0.9% and the call was inactive.

For `O=S1(=O)CC(N2CCN(c3ccccn3)CC2)CN1Cc1ccc(F)cc1` (stereo not given), the GFP+ MAC1+ double positive was found to be 0.9% and the compound was classed as inactive.

As to `O=C1NC(O)CCN1C1CC(O)C(CO)O1` (stereo not given), the GFP+ MAC1+ double positive amounted to 1.3% and the compound was called inactive.
